Results on 13 molecules are retold here after PubChem BioAssay (NCI).

Compounds without any hit were thinned out: in the full panel of roughly 83,000, 20% have a hit.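 Compound tested at a single concentration for 48 hours in 96-well plates; a percent growth value below 10 was scored as active.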 Values without a mark were called inactive. Active and inactive are the calls of the source.

The assay has as its system UACC-62 melanoma. Description: NCI-60 one-dose screen, 48 h (100 = growth as untreated, 0 = no growth, -100 = all killed). The note with it: 10 µM unless noted.
Consider `N#C/C(=C\c1ccc(-c2ccc(Cl)c(Cl)c2)o1)c1nc(-c2ccco2)cs1`, for which the growth was 78.3%.

For `CC(C)C1=C[C@@]23CC[C@@H]4[C@](C)(CCC[C@@]4(C)C(=O)N4CCCNCC4)[C@H]2C[C@@H]1[C@H]1C(=O)CCC(=O)[C@H]13`, the growth was 98.2%.

With `COc1ccc(CCNc2nc(SC)nc(-c3cccc([N+](=O)[O-])c3)c2C#N)cc1OC`, the growth is 80.8%.

As to `Cc1cc(NS(=O)(=O)c2ccc(-c3cnc(C4CC4)o3)cc2)ccc1Cl`, the growth was 26.4%.

Consider `COc1ccc(-c2cc(C(=O)N=Nc3c(O)[nH]c4ccc(Br)cc34)no2)cc1`, for which the growth is 101%.

`CCCOc1cc2ccccc2cc1C(=O)Nc1nc(NC)c2c(ccc3nccc32)[nH]1`: the growth is -77.3% (active).

Turning to `CCCCN(CCCC)CCCn1c(-c2ccccc2)ccc1-c1ccccc1`, the growth was 82.4%.

With `Cc1nc2ccccc2n1C(=O)C[C@@H]1NC(=S)NC1=O`, the growth is 97.1%.

On to `N#CCCN=Nc1c(O)[nH]c2ccc([N+](=O)[O-])cc12`, for which the growth was 93.2%.

As to `Cc1cc(N2CCOCC2)nc(NCc2cc(Nc3ccnc4cc(Cl)ccc34)ccc2F)n1`, the growth is -83.6% (active).

As to `Nc1n[nH]c2ccc([C@@H]3Nc4cc5c(cc4[C@H]4C6CCC(C6)[C@@H]34)C(=O)NC5)cc12` (stereo partly drawn), the growth is 38.9%.

As to `c1ccc(-c2c(-c3ccccc3)[n+](Cc3ccc4ccccc4c3)c(-c3ccc(-c4nc5ccccc5s4)cc3)n2Cc2ccc3ccccc3c2)cc1`, the growth is -75.2% (active).

As to `C=CC(=O)Nc1cccc(-c2nc(SC)nc(NCc3ccccc3)c2C#N)c1`, the growth is 61%.
